From PubChem BioAssay AID1568 (National Center for Advancing Translational Sciences (NCATS), 2009)
Results filed as inconclusive are left out. Unmarked numbers belong to inactive results. Activity calls are given as the source filed them. The call rests on the fitted dose curve; in most records, active means well fitted curve in the direction sought with a large enough effect; inconclusive means small, poorly fitted or top-dose-only effect, or effect the other way, or another doubt; inactive means no such curve, though single readings can be large or run the other way.

Assay: Cell Viability Secondary Assay to Characterize qHTS Inhibitors of the Interaction of Thyroid Hormone Receptor and Steroid Receptor Coregulator 2
Details: cell viability counter-screen, qHTS titration; series mostly up to 29.9 µM; activity change, negative = cytotoxicity: at the top concentration
Text: NIH Molecular Libraries Probe Production Network [MLPCN]
NIH Chemical Genomics Center [NCGC]
Assay Provider: R. Kip Guy, St. Jude Children's Research Hospital
Thyroid receptor (TR) regulates many homeostatic processes including basal metabolism, cardiovascular function, body weight, and lipid trafficking. TR modulators are potential therapeutics for obesity and hyperlipidemias but current thyroid analogs have undesirable side effects, particularly cardiac stimulation. This secondary assay characterized selected actives identified in the qHTS for Inhibitors of the Interaction of Thyroid Hormone Receptor and Steroid Receptor Coregulator 2. The human follicular thyroid carcinoma cell line WRO (kindly provided by Dr. M. D. Ringel) stably expresses TRbeta and a luciferase reporter gene fused to TR response element. The effect of compounds on the viability of these cells was assessed by measuring ATP levels. Compounds that reduce cell viability are likely cytotoxic.
NCGC Assay Protocol Summary:
Cells were maintained in RPMI 1640 culture medium supplemented with 10% heat-inactivated FBS, 0.33 mg/ml hygromycin, 0.33 mg/ml geneticin, 50 units/ml penicillin, 50 ug/ml streptomycin. Cells were harvested and resuspended at 330,000 cells/ml in assay medium (50% DMEM 50% F-12 medium without Phenol-Red (Cellgro #16-405-CV), L-glutamine, 10% heat inactivated and charcoal treated FBS, 100 uM non-essential amino acid, 50 units/ml penicillin, 50 ug/ml streptomycin). Cells were dispensed at 10,000 cells/30 ul/well into 384 well plates (Corning 3917) and incubated 12 h at 37 C and 5% CO2. Compounds and T3 (100nM final concentration) were added using a pin tool and plates were incubated 16 h incubation at 37 C and 5% CO2. Following incubation, plates were equilibrated at ambient temperature for 30 min, 20 ul of CellTiter-Glo (Promega) was added and luminescence was detected by an EnVision (PerkinElmer).

Row | SMILES | activity change, negative = cytotoxicity | Potency
1 | CCOC(=O)C(NC(=O)Nc1ccc(O)cc1)(c1ccccc1)C(F)(F)F (stereo not given) | -7.62% | –
2 | O=C(/C=C/c1ccco1)NC(=S)Nc1cc(C(F)(F)F)ccc1N1CCOCC1 | -20.7% | –
3 | C=CCSc1nnc2n(-c3ccccc3OC)c(=O)c3c4c(sc3n12)CCC4 | -15% | –
4 | CC(=O)NC1N=C(C)N(c2ccccc2)C1=O (stereo not given) | 1.59% | –
5 | CC(NC(=O)Nc1ccc(O)cc1)(C(F)(F)F)C(F)(F)F | 9.82% | –
6 | CCOc1cc(C(c2c(C)[nH][nH]c2=O)c2c(C)[nH][nH]c2=O)ccc1OS(=O)(=O)c1ccc(C)cc1 | 4.22% | –
7 | COc1ccc(-c2nc(CS(=O)CC(=O)NCc3ccccn3)c(C)o2)cc1 (stereo not given) | -17.9% | –
8 | COc1ccc2ccc3c(c2c1)N=CC1(O3)N(C)c2ccccc2C1(C)C (stereo not given) | -20.7% | –
9 | N#Cc1c(NC(=O)c2ccccc2Cl)n(Cc2ccccc2)c2nc3ccccc3nc12 | -24.3% | –
10 | COC(=O)c1ccccc1-c1ccc(C(c2c(C)[nH][nH]c2=O)c2c(C)[nH][nH]c2=O)o1 | -2.46% | –
11 | COc1ccc(C(=O)/C=C/Nc2ccc(S(=O)(=O)Nc3ncccn3)cc2)cc1 | -16.8% | –
12 | COc1ccc(C(=O)Oc2ccc(C(c3c(C)[nH][nH]c3=O)c3c(C)[nH][nH]c3=O)cc2OC)cc1 | 13.6% [at 59.9 µM] | –
13 | COc1cc(C(c2c(C)[nH][nH]c2=O)c2c(C)[nH][nH]c2=O)ccc1OC(=O)c1cccc(C)c1 | -3.92% [at 59.9 µM] | –
14 | Cc1cccc(Cn2c(C(=O)OC(C)C)cc3c2ccn3C)c1 | -28.9% | –
15 | C/C(=C\C(=O)c1ccccc1)Nc1ccc(O)cc1 | 4.99% | –
16 | Oc1ccc2ccccc2c1/C=N/c1nccs1 | 0.358% | –
17 | CN(CCO)c1nc(N)c2c(N)nc3c(c2c1C#N)CC(=O)N3C1CCCC1 | 4.93% | –
18 | O=C(O)[C@H]1CN(CCCP(=O)(O)O)CCN1 | -100% [at 59.9 µM] | –
19 | CCN(C(=O)C1CCCN(c2ncnc3onc(-c4ccc(F)cc4)c23)C1)c1ccccc1 (stereo not given) | -2.77% [at 59.9 µM] | –
20 | COc1ccc(CN2C(=O)Cc3c2nc(N)c2c(N)nc(N4CCCCC4)c(C#N)c32)cc1 | 9.78% | –

Row | SMILES | activity change, negative = cytotoxicity | Potency
21 | CN1CCc2ccc3c4c2[C@]1(C)Cc1cccc(c1-4)OCO3 | – | 8.91 µM (active)
22 | CCSc1ncc(Cl)c(C(=O)Nc2nc3ccc(OC)cc3s2)n1 | 3.92% [at 59.9 µM] | –
23 | CS(=O)(=O)c1ccc(C(=O)OCC(=O)NC(=O)C2CCCCC2)cc1[N+](=O)[O-] | -20.7% | –
24 | Oc1ccc2ccccc2c1/C=N/c1nc2c(s1)CCCC2 | -5.14% | –
25 | Cc1c(C#N)c(O)n(CCO)c(=O)c1N=Nc1ccc2c(c1)COC2=O | -16% | –
26 | Cc1nnc(SCC(=O)Nc2ccc(N(C)C)cc2)[nH]c1=O | -0.944% [at 59.9 µM] | –
27 | Cc1nc2ccccc2n2c(O)c(CC(=O)O)cc12 | 0.278% | –
28 | Nc1c(C(=O)NCc2ccco2)c2nc3ccccc3nc2n1CCc1ccccc1 | -13.6% | –
29 | C=CCNC(=O)/C(C#N)=C/c1c(C)nn(-c2ccc(Cl)cc2)c1Cl | -7.83% | –
30 | CC1=NN(Cc2ccccc2)C(=O)C1 | 6.13% | –
31 | CCOc1ccc(C2=Cc3cc(OC)c(OC)cc3C(=C(Cl)Cl)O2)cc1 | -12.9% | –
32 | Nc1cc(N)c(OCC(F)(F)F)cc1OCC(F)(F)F | – | 14.1 µM (active)
33 | N/C(Cc1cccc2ccccc12)=N\OC(=O)c1cccs1 | -11.8% | –
34 | COc1cc(NC(C)CCCN)c2ncccc2c1 (stereo not given) | – | 22.4 µM (active)
35 | CCC(NC(=O)Nc1ccc(O)cc1)(C(F)(F)F)C(F)(F)F | 8.19% | –
36 | O=C(NNc1cc(N2CCOCC2)nc(N2CCOCC2)n1)c1ccc([N+](=O)[O-])cc1 | -11.2% | –
37 | Cn1c(=O)[nH]c2nnc(-c3ccc(Cl)c(Cl)c3)nc2c1=O | -11.1% | –
38 | CC1=NN(c2ccc(F)cc2)C(=O)C1C(c1cccc(O)c1)c1c(C)[nH]n(-c2ccc(F)cc2)c1=O (stereo not given) | -4.18% | –
39 | CC1(C)C(N(O)C(=O)Nc2ccc(Cl)cc2)N(c2ccc(Cl)cc2)C(=O)N1CC(=O)NN (stereo not given) | 8% | –
40 | CN(C)c1cc(Cl)c2nonc2c1N | -13.2% | –
